Shown are actives, neighbours in structure and some others; about 0.9% of the full set was active somewhere.
RECQ1 helicase: inhibitors of human RECQ1 DNA helicase; 240,000 tested, 0.54% active; P46063; AID 2549; Potency, µM (top dose mostly 57.3 µM), hits mostly inhibitors; RECQ1 DNA unwinding, red fluorescence kinetic read; further: nearly all actives have a fitted effect of over 30% in size
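RECQ1T1 50 nM; forked duplex (20 bp + 30-nt ss tails) 200 nM, ATP 2 mM final; pH 8.0, 2 mM MgCl2, 2.5 ug/ml poly(dI-dC); 15 min compound preincubation; discontinuous kinetic read over 2 h at RT.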
TDP1 inh: blocks human tyrosyl-DNA phosphodiesterase 1; recombinant TDP1, AlphaScreen DNA substrate cleavage; Potency, µM (series often up to 130 µM), usual class: inhibitors; Q9NUW8; 350,000 tested, 0.28% active; further: nearly all actives have a fitted effect of over 40% in size
Target sequence (Q9NUW8 whole entry, looked up): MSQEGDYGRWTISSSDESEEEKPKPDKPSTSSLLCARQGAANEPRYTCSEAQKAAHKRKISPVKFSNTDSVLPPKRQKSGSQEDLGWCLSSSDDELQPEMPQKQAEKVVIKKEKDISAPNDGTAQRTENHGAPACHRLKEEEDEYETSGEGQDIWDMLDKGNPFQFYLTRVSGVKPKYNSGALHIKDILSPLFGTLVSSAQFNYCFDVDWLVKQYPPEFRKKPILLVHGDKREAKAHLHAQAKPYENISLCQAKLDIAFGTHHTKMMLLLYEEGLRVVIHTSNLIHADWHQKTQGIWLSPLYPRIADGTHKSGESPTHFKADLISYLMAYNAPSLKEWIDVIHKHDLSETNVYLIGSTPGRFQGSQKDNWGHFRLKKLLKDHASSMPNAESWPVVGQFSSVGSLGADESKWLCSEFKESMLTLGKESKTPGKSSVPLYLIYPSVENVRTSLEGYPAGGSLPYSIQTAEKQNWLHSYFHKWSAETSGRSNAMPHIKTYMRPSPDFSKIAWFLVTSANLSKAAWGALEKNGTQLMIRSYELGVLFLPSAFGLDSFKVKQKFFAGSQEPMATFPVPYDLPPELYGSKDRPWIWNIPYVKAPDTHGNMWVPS
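Tdp1 1 nM final; 15 min RT w/ cpd; substrate 15 nM, 5 min; beads 10 ug/ml, 10 min; AlphaScreen read. Neg ctrl: no enzyme.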
KAT2A inh: blocks human GCN5L2 histone acetyltransferase | Q92830 | GCN5L2 HAT assay, ThioGlo1 CoA-SH fluorescence | Potency, µM (series often up to 58.9 µM), hits mostly inhibitors | 390,000 tested, 0.21% active | AID 504327
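Compounds, pin-transferred from DMSO stocks, meet 20nM GCN5L2 for 15 min before the reaction begins with H3(1-25) peptide (75uM) and acetyl-CoA (70uM). Thiol-reactive ThioGlo1 reports CoA release over 20 min at room temperature.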
APE1 inh-1: inhibitors of human APE1 endonuclease; P27695; Potency, µM (titrated, usually from 65.8 µM), hits mostly inhibitors; 350,000 tested, 0.35% active; recombinant APE1, TAMRA/BHQ-2 abasic DNA cleavage fluorescence; further: nearly all actives have a fitted effect of over 55% in size
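Step 1: APE1 (0.75 nM) with compound, 15 min RT. Step 2: add 50 nM fluorophore/quencher THF duplex. Step 3: three fluorescence reads 60 s apart (525/598 nm); read 3 minus read 1 = reaction progress.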
Lamin A splicing: LMNA splicing modulation. HeLa LMNA splicing GFP/RFP minigene ratio, 48 h. Potency, µM (top dose mostly 46.1 µM), actives largely listed as inhibitors. 200,000 tested, 0.01% active; active means well fitted inhibition curve with a large enough effect in the signal ratio, with a control signal flat, not every such curve was filed as active; inconclusive means small, poorly fitted or top-dose-only effect, or effect the other way, or a change in a side signal; the % refers to the signal ratio
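Read-out is the ratio of GFP to DsRed2 object intensity, acquired by 488 nm laser-scanning cytometry on HeLa lamin A-EGFP minigene reporter cells. Compound incubation 48 hrs at 37 °C in Opti-MEM with 2% FBS; DMSO 0.5% final.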
BLM inh: blocks DNA unwinding by human BLM helicase; P54132; recombinant BLM DNA unwinding, fluorescence dequenching; Potency, µM (series often up to 56.1 µM), actives largely listed as inhibitors; 350,000 tested, 0.2% active; AID 2528; further: nearly all actives have a fitted effect of over 35% in size
DNA dye displace: DNA dye displacement counter-screen activity; 480 tested, 7% active; shares compounds with APE1 inh-1; Potency, µM (top dose mostly 28.5 µM), usual class: inhibitors; DNA fluorescent dye displacement counterscreen, fluorescence;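 further: loss of thiazole orange fluorescence as the dye is displaced from duplex DNA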
Endo IV inh: counter-screen for APE1 inhibitors: inhibitors of E. coli endonuclease IV | shares compounds with APE1 inh-1 | E. coli Endo IV, fluorogenic AP-site DNA cleavage | Potency, µM (doses to about 27.1 µM), actives largely listed as inhibitors | 560 tested, 4% active
APE1 inh-2: APE1 (human) endonuclease inhibition, confirmation. shares compounds with APE1 inh-1. purified APE1, fluorogenic abasic-site DNA cleavage. 750 tested, 44% active. Potency, µM (series often up to 57.1 µM), usual class: inhibitors; further: nearly all actives have a fitted effect of over 30% in size
APE1 FP: APE1 (human) DNA binding inhibition, fluorescence polarization; shares compounds with APE1 inh-1; APE1 binding to TAMRA-labelled double-stranded DNA, fluorescence polarization displacement; Potency, µM (highest dose often 28.5 µM), hits mostly inhibitors; 480 tested, 7% active; AID 2573
Of the large screens only hits and unclear results are named; the others gave an inactive call (follow-up assays come after a bar, where shown). Unless noted, the call rests on the fitted dose curve; in most records, active means well fitted curve in the direction sought with a large enough effect; inconclusive means small, poorly fitted or top-dose-only effect, or another doubt; inactive means no such curve, though single readings can be large; an effect the other way counts as inactive or inconclusive.

COc1ccc(/C=C2\SC(=S)N(CC3CCCO3)C2=O)cc1 (configuration not stated)	none (no result: Lamin A splicing)
Brc1ccc([C@H]2CN3CCSC3=N2)cc1	Lamin A splicing inconclusive (no result: BLM inh) | Endo IV inh inactive | APE1 inh-2 inactive
CSCC[C@H](N)C(=O)N[C@@H](CCC(=O)O)C(=O)N[C@H](C(=O)NCC(=O)N[C@@H](Cc1c[nH]c2ccccc12)C(=O)N[C@@H](Cc1ccc(O)cc1)C(=O)N[C@@H](CCCNC(=N)N)C(=O)N[C@@H](CO)C(=O)N1CCC[C@H]1C(=O)N[C@@H](Cc1ccccc1)C(=O)N[C@@H](CO)C(=O)N[C@@H](CCCNC(=N)N)C(=O)N[C@H](C(=O)N[C@H](C(=O)N[C@@H](Cc1cnc[nH]1)C(=O)N[C@@H](CC(C)C)C(=O)N[C@@H](Cc1ccc(O)cc1)C(=O)N[C@@H](CCCNC(=N)N)C(=O)N[C@@H](CC(N)=O)C(=O)NCC(=O)N[C@@H](CCCCN)C(=O)O)C(C)C)C(C)C)C(C)C	none (no result: Lamin A splicing)
Oc1ccccc1Oc1c(F)c(F)nc(N2CCCC2)c1F	APE1 inh-1 inconclusive, Lamin A splicing inconclusive | DNA dye displace inactive | Endo IV inh inactive | APE1 inh-2 inconclusive | APE1 FP inactive
O=C(O)c1ccc2nc(-c3ccccc3)c(-c3ccccc3)nc2c1	none
O=c1c2ccccc2sn1-c1ccc(S(=O)(=O)N2CCCCC2)cc1	none (no result: RECQ1 helicase, KAT2A inh, APE1 inh-1, Lamin A splicing, BLM inh)
Fc1ccc(C2CC(c3cccs3)=NN2c2ccccc2)cc1 (configuration not stated)	Lamin A splicing inconclusive (no result: TDP1 inh) | APE1 inh-2 inactive
CC(=O)NNC(=O)N1Cc2ccccc2Oc2ccc(Cl)cc21	none | Endo IV inh inactive | APE1 inh-2 inactive
COc1ccccc1-c1cncnc1N(C)Cc1ccco1	Lamin A splicing inconclusive (no result: TDP1 inh)
Cc1ccc(-c2cc(-c3ccco3)c(C#N)c(=O)[nH]2)cc1	RECQ1 helicase inconclusive, APE1 inh-1 35µM, BLM inh 25µM (no result: TDP1 inh, Lamin A splicing) | DNA dye displace inactive | Endo IV inh inactive | APE1 inh-2 inconclusive | APE1 FP inconclusive
NC1(C(=O)O)CCCC1	none (no result: Lamin A splicing)
COc1cccc(-c2csc(N3CCC(C(N)=O)CC3)n2)c1	none (no result: RECQ1 helicase, TDP1 inh, KAT2A inh, Lamin A splicing, BLM inh)
N#Cc1c(-c2ccc3c(c2)OCO3)no[n+]1[O-]	none (no result: RECQ1 helicase, TDP1 inh, KAT2A inh, Lamin A splicing, BLM inh)
COc1ccc(C(=O)c2ccsc2N)cc1	none (no result: RECQ1 helicase, TDP1 inh, Lamin A splicing)
CC(=O)Nc1ccc(OC2=NS(=O)(=O)c3ccccc32)cc1	none (no result: RECQ1 helicase, KAT2A inh, APE1 inh-1, Lamin A splicing, BLM inh)
CCCC[C@@H]1CCCO[C@@](C(=O)NCc2ccccc2)(C(F)(F)F)C1	none (no result: KAT2A inh, Lamin A splicing)
NC(C(=O)O)c1cc(O)cc(O)c1 (configuration not stated)	RECQ1 helicase inconclusive, APE1 inh-1 inconclusive (no result: KAT2A inh, Lamin A splicing, BLM inh)
O=C(CSc1nnc(SCc2ccc(Cl)cc2)s1)N/N=C/c1c[nH]c2ccccc12	TDP1 inh 22µM, BLM inh inconclusive | APE1 inh-2 inactive
